From PubChem BioAssay AID602162 (NMMLSC, 2011) come the findings set out here.

In all, about 360,000 compounds went through this assay and about 690 (0.19%) were called active. This excerpt belongs to a sample that is enriched for actives. Unmarked numbers belong to inactive results.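 Rule for the calls: active = fluorescence ratio to DMSO below 75%, the collection mean minus 3 SD; inconclusive = too few cells collected in the well; inactive = the rest.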

ATP-binding cassette sub-family B member 6 (Homo sapiens), sequence (Q9NP58 whole entry, looked up): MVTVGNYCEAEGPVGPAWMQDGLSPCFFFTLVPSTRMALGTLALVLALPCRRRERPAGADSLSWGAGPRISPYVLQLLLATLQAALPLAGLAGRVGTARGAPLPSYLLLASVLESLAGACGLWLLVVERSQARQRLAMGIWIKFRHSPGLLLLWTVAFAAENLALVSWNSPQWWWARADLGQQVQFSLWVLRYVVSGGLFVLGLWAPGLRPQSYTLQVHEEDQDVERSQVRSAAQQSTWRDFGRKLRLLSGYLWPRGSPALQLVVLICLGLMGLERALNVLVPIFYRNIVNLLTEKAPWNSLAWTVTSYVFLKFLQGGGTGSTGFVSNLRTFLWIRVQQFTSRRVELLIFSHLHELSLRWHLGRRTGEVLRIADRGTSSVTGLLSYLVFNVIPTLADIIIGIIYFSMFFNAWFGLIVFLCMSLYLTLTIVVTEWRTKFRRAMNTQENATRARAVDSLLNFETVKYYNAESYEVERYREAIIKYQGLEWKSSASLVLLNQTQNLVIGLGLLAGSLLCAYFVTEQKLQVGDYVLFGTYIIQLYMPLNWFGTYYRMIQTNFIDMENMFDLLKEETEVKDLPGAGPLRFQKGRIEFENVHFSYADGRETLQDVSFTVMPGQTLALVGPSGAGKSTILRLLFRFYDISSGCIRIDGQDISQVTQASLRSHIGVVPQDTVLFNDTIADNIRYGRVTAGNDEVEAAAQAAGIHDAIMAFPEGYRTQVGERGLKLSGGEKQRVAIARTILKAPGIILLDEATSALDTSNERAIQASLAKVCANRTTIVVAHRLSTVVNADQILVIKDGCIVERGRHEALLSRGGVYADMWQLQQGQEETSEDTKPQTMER

The experiment addresses ATP-binding cassette sub-family B member 6 (Homo sapiens) (UniProt Q9NP58). Description: blockers of ABCB6-driven porphyrin uptake – K562-ABCB6 cells, flow cytometry, MLPCN library, primary screen (AID 602162).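 Note: signal is porphyrin accumulated inside mitochondria; 100% equals median channel fluorescence of DMSO control wells; lower ratio means ABCB6 inhibition with less porphyrin fluorescence.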 Conditions: K562-ABCB6 porphyrin accumulation, 1 h, at 10 µM, stronger effect = lower value.
For `CCOc1ccc(S(=O)(=O)NCCC(=O)N2CCCCCCC2)cc1`, the fluorescence ratio to DMSO was 98%. To `CCC(=O)N1CCCC1(C)C(=O)Nc1ccc2c(c1)CCN2C(C)=O` (stereo not drawn) belongs 72% (active). As to `Cc1nn(-c2ccccc2)c(C)c1C(=O)OCC(=O)NC(=O)NC1CCCCC1`, the fluorescence ratio to DMSO was 74% (active). For the molecule `COc1cccc(N(CC(=O)NCCSc2ccccn2)S(C)(=O)=O)c1`, the fluorescence ratio to DMSO was 99%.

Consider `O=S(=O)(NCCS(=O)(=O)N1CCN(c2ccccc2)CC1)c1ccc(F)cc1`, for which the fluorescence ratio to DMSO is 95%. To `COc1cccc(N(CC(=O)N2CCc3ccccc3C2)S(C)(=O)=O)c1` belongs 73% (active); to `COc1ccc(CN2C(=O)CC(Cc3ccc(C)cc3)C2=O)cc1OC` (stereo not drawn), 97%.

For `O=C(CS(=O)(=O)Cc1ccccc1)Nc1cccnc1`, the fluorescence ratio to DMSO is 93%. In the case of `O=C1CCCC2=C1C(c1cccs1)CC(=O)N2c1ccc(F)cc1` (stereo not drawn), the fluorescence ratio to DMSO is 95%. On to `CCC(=O)N1c2ccccc2NC2=C(C(=O)CCC2)C1c1ccco1` (stereo not drawn), for which the fluorescence ratio to DMSO was 101%.

As to `COc1cc(NS(=O)(=O)c2ccc(NC(=O)c3ccc(S(=O)(=O)N4CCCCC4)cc3)cc2)ncn1`, the fluorescence ratio to DMSO was 102%. With `CC1(C)O[C@@H]2[C@H](O1)[C@@H](COS(=O)(=O)O)O[C@H]2n1cnc2c(=O)[nH]cnc21`, the fluorescence ratio to DMSO is 98%.

Turning to `CCCCC(O)C1=C[N+](=O)CC=C1` (stereo not drawn), the fluorescence ratio to DMSO is 92%.

As for `COc1ccccc1C(=O)c1ccccc1C(=O)c1ccccc1`, the fluorescence ratio to DMSO was 102%. To `Cc1cccc(C)c1NC(=O)Nc1ccccc1-n1ccnc1` belongs 96%; to `Cc1ccc(CNC(=O)c2ccc(CS(=O)Cc3cccc(Cl)c3)o2)cc1` (stereo not drawn), 102%; to `Cc1cccc(CS(=O)(=O)c2ncc(Cl)c(C(=O)Nc3ccc(F)cc3)n2)c1`, 44% (active). On to `OCCC1CN(Cc2cnc(-c3ccccc3)s2)CCN1CCc1ccccc1` (stereo not drawn), for which the fluorescence ratio to DMSO is 73% (active). In the case of `CCCn1c(N)c(C(=O)CSc2nnc(-c3cccnc3)n2-c2ccc(C)cc2C)c(=O)[nH]c1=O`, the fluorescence ratio to DMSO was 101%.

As to `Cc1c(C(=O)NC(=S)NCc2cccnc2)oc2ccccc12`, the fluorescence ratio to DMSO is 99%. Consider `O=C1CCCC2=C1C(c1cccs1)n1nc(SCc3ccccc3)nc1N2` (stereo not drawn), for which the fluorescence ratio to DMSO is 55% (active). Turning to `CCOC(=O)N1CCN(C(=O)CN(C2CCCCC2)S(C)(=O)=O)CC1`, the fluorescence ratio to DMSO was 73% (active). On to `Fc1cccc(Cc2noc(CN3CCN(c4cnccn4)CC3)n2)c1`, for which the fluorescence ratio to DMSO is 95%. With `COC(=O)CNC(=O)c1cc(-c2ccncc2)nc2ccccc12`, the fluorescence ratio to DMSO was 70% (active). On to `CC1CCN(S(=O)(=O)c2nnc(NC(=O)COc3ccccc3F)s2)CC1`, for which the fluorescence ratio to DMSO is 100%. Take `CCc1ccccc1OCC(=O)Nc1ccc(C)c(S(=O)(=O)N2CCCCCC2)c1`: the fluorescence ratio to DMSO is 90%. For the molecule `Cc1ccc(CCNC(=O)c2ccc3nc4ccccc4c(=O)n3c2)cc1`, the fluorescence ratio to DMSO was 100%. To `N#Cc1cccc(NC(=O)C2CCCN(C(=O)c3ccc(Cl)cc3)C2)c1` (stereo not drawn) belongs 104%. `CCC(=O)Nc1cccc(NC(=O)CSc2nnc(-c3ccc(NS(C)(=O)=O)cc3)n2C)c1`: the fluorescence ratio to DMSO is 103%.

With `CC12CCCCC1=CC(=O)CC2` (stereo not drawn), the fluorescence ratio to DMSO is 101%. To `COc1ccc(OC)c(C(=O)NC(CC(N)=O)c2ccc(N3CCC(N4CCCCC4)CC3)c([N+](=O)[O-])c2)c1` (stereo not drawn) belongs 92%; to `COc1ccc(CCNS(=O)(=O)c2ccc(Cl)s2)cc1OC`, 88%; to `O=C(COc1ccccc1)Nc1cc2c3c(c1)CC(=O)N3CCC2`, 102%. To `C=CCn1c(SCC(=O)NCc2ccccc2)nnc1-c1cc(Br)ccc1O` belongs 53% (active); to `O=C1C=C(c2cccc(Br)c2)C[C@@H](c2ccc(F)cc2)C1`, 101%. For the molecule `O=C(NCc1ccco1)C(c1ccncc1)N(C(=O)Cn1nnc2ccccc21)c1ccccc1` (stereo not drawn), the fluorescence ratio to DMSO is 94%. Take `Cc1cc(C)c(C(=O)CSc2nc(C)cc(=O)[nH]2)c(C)c1`: the fluorescence ratio to DMSO is 101%. As to `Cc1cccc(NC(=O)c2nc(S(=O)(=O)Cc3ccccc3)ncc2Cl)c1`, the fluorescence ratio to DMSO is 59% (active). In the case of `C=CCn1c(SCC(=O)NC(=O)Cc2ccccc2)nc2ccccc2c1=O`, the fluorescence ratio to DMSO was 99%.

With `CCCOc1ccc(C(=O)C(CCC(CNCC)C(=O)c2ccc(OCCC)cc2)CNCC)cc1` (stereo not drawn), the fluorescence ratio to DMSO is 94%. For the molecule `CN(CC(=O)NC(=O)Nc1ccccc1F)Cc1ccccc1`, the fluorescence ratio to DMSO was 97%.

As for `CC1Sc2ccc(S(=O)(=O)CCC(=O)NCc3ccccc3Cl)cc2NC1=O` (stereo not drawn), the fluorescence ratio to DMSO was 93%. To `CC1(C(=O)NS(=O)(=O)c2ccc3ccccc3c2)CCN1C(=O)C1(c2ccc(Cl)cc2)CCC1` (stereo not drawn) belongs 102%. Consider `COc1ccccc1NC(=O)c1ccc(N2CC3CC(C2)c2cccc(=O)n2C3)c(NC(=O)c2cccnc2)c1` (stereo not drawn), for which the fluorescence ratio to DMSO was 100%. To `COc1ccccc1N1CCN(C(=O)CCS(=O)(=O)c2ccc3c(c2)NC(=O)C(C)S3)CC1` (stereo not drawn) belongs 102%.

In the case of `CCC1OC(C2CC2)CC2=C1C(=O)OC(C)(C)O2` (stereo not drawn), the fluorescence ratio to DMSO was 97%. To `COC(=O)c1ccc(CN2C(=O)C(Cc3ccccc3)ON=C2c2ncccc2C)o1` (stereo not drawn) belongs 94%; to `COc1ccc(-c2c(NC(=O)c3ccco3)oc3ccc(Cl)cc3c2=O)cc1`, 97%. To `CC1(C)Cc2c(C#N)c(SCc3nc4ccccc4[nH]3)nc(N3CCOCC3)c2CO1` belongs 74% (active); to `COCCNC(=O)C(OC(=O)c1cccs1)c1ccc(F)cc1` (stereo not drawn), 100%; to `CCOC(=O)Cc1csc(NC(=O)CN(C)S(=O)(=O)c2ccc3c(c2)CCC(=O)N3)n1`, 98%.

Regarding `O=C(CSc1nnc(Nc2ccccc2F)s1)NC1CCCC1`, the fluorescence ratio to DMSO is 101%.

For the molecule `Cc1cnc(NC(=O)Cn2cnc3c2c(=O)n(C)c(=O)n3C)s1`, the fluorescence ratio to DMSO was 101%. Turning to `O=C(Nc1ccc(F)cc1)Nc1nnc([C@H]2C[C@H](O)[C@@H](CO)O2)s1`, the fluorescence ratio to DMSO is 104%. Take `COc1cccc(NC(=O)CS(=O)(=O)c2cn(CC(=O)N3CCOCC3)c3ccccc23)c1`: the fluorescence ratio to DMSO was 97%.

`CC(=O)N1CCc2cc(S(=O)(=O)NC3CCCCC3)ccc21`: the fluorescence ratio to DMSO was 97%. As to `CCOC1=C2[C@H]([C@H]3C(=O)N(c4ccccc4)C(=O)[C@H]3C1)[C@@H](c1ccccc1)N(S(=O)(=O)c1ccc(C)cc1)[C@H]2c1ccccc1`, the fluorescence ratio to DMSO is 104%. With `COc1cc2c(cc1OC)C(c1cccc([N+](=O)[O-])c1)=NCC2`, the fluorescence ratio to DMSO was 100%. As for `Cc1ccc2[nH]c3c(=O)n(CC(=O)NCCc4ccc(Cl)cc4)ncc3c2c1`, the fluorescence ratio to DMSO was 96%. To `Cn1c(=O)c2cc(NC(=O)NCCc3cccs3)ccc2n1Cc1cccc(C(F)(F)F)c1` belongs 100%; to `CCOC(=O)C1=C(C)NC2=C(C(=O)CC(C)(C)C2)C1c1ccsc1` (stereo not drawn), 100%; to `COc1ccc(CC(=O)NCc2nnc(SCC(=O)Nc3ncc(C)s3)n2C)cc1`, 103%. To `O=C1NC2(CCCCCC2)C(=O)N1CCS(=O)(=O)Oc1ccccc1` belongs 96%; to `Cc1ccc(SCC(=O)Nc2ncc(C)s2)cc1`, 71% (active). To `C=CCc1cccc(/C=N/NC(=O)COc2ccc(-n3cnnn3)cc2)c1O` belongs 93%; to `N#CCCN1CCN(S(=O)(=O)c2ccc(S(=O)(=O)NC3CCCCC3)cc2)CC1`, 96%. Regarding `O=C(CSc1nnc(-c2cccnc2)n1CCc1ccccc1)NCc1ccccc1`, the fluorescence ratio to DMSO was 110%. In the case of `OCCC1CN(Cc2ccc(Oc3ncccn3)cc2)CCN1CCc1ccccc1` (stereo not drawn), the fluorescence ratio to DMSO was 101%. Consider `COc1ccc(CCNc2nc(C)cc(C)n2)cc1OC`, for which the fluorescence ratio to DMSO is 95%. For the molecule `Cc1cc(Cl)ccc1OCCCC(=O)NCc1ccccn1`, the fluorescence ratio to DMSO is 89%. To `CN(CC(=O)Nc1cccc(F)c1)C(=O)C1CSC2(C)CCC(=O)N12` (stereo not drawn) belongs 96%. To `CCOC(=O)C1CSC(CC(=O)Nc2ccc(OCC)cc2)C(=O)N1` (stereo not drawn) belongs 95%; to `Cc1nn(-c2ccccc2)c2[nH]c(C(F)(F)F)cc(=O)c12`, 87%. To `Cc1ccn(-c2cccc(-n3ccc(C)n3)n2)n1` belongs 104%.

Consider `COc1ccccc1C(=O)Nn1cnnc1`, for which the fluorescence ratio to DMSO was 100%. As to `C=CCN1CC(C)/C(=N\O)CC1C` (stereo not drawn), the fluorescence ratio to DMSO was 88%. With `Cc1cccc(NC(=O)c2ccc(OCC(=O)NCc3ccccc3)cc2)c1C`, the fluorescence ratio to DMSO is 97%. `CC(C)(C)n1cnnc1Sc1ccc([N+](=O)[O-])cn1`: the fluorescence ratio to DMSO was 101%. To `O=C1COc2ccc(S(=O)(=O)NCCc3ccc(Cl)cc3)cc2N1` belongs 93%; to `Cc1ccc(SCC(=O)Nc2nncs2)cc1`, 99%; to `COc1cc(CN2CCCC(C(=O)c3ccc(SC)cc3)C2)cc(Cl)c1O` (stereo not drawn), 96%. For the molecule `CC(C)(C)C1CCC(C(=O)NCC(c2cccs2)N2CCOCC2)CC1` (stereo not drawn), the fluorescence ratio to DMSO is 98%. To `CCCOC(=O)C1=C(C)NC2=C(C(=O)C(C(=O)OC)C(C)C2)C1c1ccc(N(C)C)cc1` (stereo not drawn) belongs 72% (active); to `CCCCc1nc2ccc(F)cc2cc1C`, 95%; to `Cc1ccc(C(=O)Nc2ccccc2-c2ccccc2)cc1S(=O)(=O)Nc1ccccc1`, 99%. To `O=C(NC1CCCCC1)c1ccc2c(=O)n(CC3CCCO3)c(=O)[nH]c2c1` (stereo not drawn) belongs 97%. To `Cc1cccc(N2CCN(C(=O)c3cnn4c(C(F)F)cc(-c5ccccc5)nc34)CC2)c1C` belongs 97%; to `O=C(COC(=O)c1cccc(Cl)c1Cl)NC1CCCCCC1`, 93%. `Cc1ccc(Cl)cc1N1CCN(C(=O)c2cccc3c(=O)c(C)c(-c4ccccc4)oc23)CC1`: the fluorescence ratio to DMSO is 73% (active). To `Cc1ccc2c(C)c(C(=O)N(C)Cc3ccncn3)oc2c1C` belongs 96%. To `COC(=O)c1ccc2nc(C3CCCCC3)c(Cc3cccc(F)c3)n2c1` belongs 107%; to `C=Cn1cc[n+](CC(=O)c2ccc(OC)c(OC)c2)c1`, 97%. On to `CS(=O)(=O)N1CCC(C(=O)N2CCN(c3ccccc3)CC2)CC1`, for which the fluorescence ratio to DMSO is 108%.
